TEAD-YAP block = TEAD-YAP interaction inhibition; AID 1259422; actives 1.4% (n = 640,000); HEK-TIYL cells, TEAD-Gal4/YAP UAS-luciferase luminescence; inhibition, % at 9.12 µM; in the data active = inhibition above about 32%;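 note: 0% = median of test compound wells and 100% = reference inhibitor wells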
GPR151 ag = human GPR151 activation | PathHunter beta-arrestin GPR151 cells, luminescence | activation, % at 11.2 µM | actives 1% (n = 650,000) | AID 1508602; in the data active = activation above about 4.9%;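 note: 0% = median of compound wells and 100% = cells with positive control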
MITF primary = human MITF inhibition, primary screen; O75030; AlphaScreen MITF homodimerization, bead proximity signal; inhibition, % at 2.6 µM; actives 0.91% (n = 650,000); in the data active = inhibition above about 50%;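 note: 0% = vehicle wells with protein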
FBW7 activator = activators of human E3 ligase FBW7; normalized activity (activation), % at 26.1 µM; actives 0.13% (n = 650,000); Q969H0; AlphaScreen FBW7–phospho-cyclin E peptide binding, activator screen; in the data active = normalized activity above about 1.9%;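 note: purified mutant Fbw7 with reduced substrate affinity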
GPR151 conf act = confirmation of human GPR151 activators | shares compounds with GPR151 ag | GPR151 PathHunter beta-arrestin cells, luminescence, 90 min; % of EA-reagent control over plate median | activation, % at 11.2 µM | 6,700 tested, under 10 active;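 active = mean percent activation across replicates above the confirmation screen cutoff of 4.91%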
GPR119 ag = GPR119 activation, counter-screen for GPR151 activators; shares compounds with GPR151 ag; GPR119 PathHunter beta-arrestin cells, luminescence, 90 min; 0 = compound-well median, 100 = enzyme-acceptor control; activation, % at 11.2 µM; actives 0.3% (n = 6,700);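 active = mean percent activation in the counterscreen above 29.09%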;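 note: counterscreen on off-target GPR119 to flag nonselective hits from the GPR151 activator screen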
Target sequence (Q8TDV5 whole entry, looked up): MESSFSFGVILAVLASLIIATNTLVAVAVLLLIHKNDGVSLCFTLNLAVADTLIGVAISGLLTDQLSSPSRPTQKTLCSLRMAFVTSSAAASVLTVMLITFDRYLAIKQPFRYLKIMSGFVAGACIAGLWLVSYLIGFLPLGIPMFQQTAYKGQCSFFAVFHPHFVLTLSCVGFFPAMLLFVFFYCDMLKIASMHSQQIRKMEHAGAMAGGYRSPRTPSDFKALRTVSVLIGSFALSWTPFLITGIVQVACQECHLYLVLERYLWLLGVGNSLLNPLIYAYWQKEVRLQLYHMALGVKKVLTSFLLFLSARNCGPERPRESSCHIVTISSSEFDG
Active calls of the source: *; / = no result given; ! = a repeat was not active. The list is not random: actives were taken first. Their share in the collection is about 3.4%.

SMILES	TEAD-YAP block	GPR151 ag	MITF primary	FBW7 activator	GPR151 conf act	GPR119 ag
CC(Sc1nncs1)C(=O)NC1CCCc2ccccc21 (stereo not given)	-1.1	0.8	-8.0	0.0	/	/
O=C(Cc1ccccc1)NS(=O)(=O)c1ccc(N=NN2CCCCC2)cc1	1.5	7.3*	-0.8	-0.1	1.1	7.7
Oc1cccc(C=Nc2ccccc2O)c1	-3.0	-1.2	-10.2	0.0	/	/
CC(=O)OCC1OC(OC(C)=O)C(NC(=O)C(F)(F)F)C(OC(C)=O)C1OC(C)=O (stereo not given)	-2.6	0.0	-3.8	0.0	/	/
Cc1nc2sccn2c(=O)c1CCN1CCC(=C(c2ccc(F)cc2)c2ccc(F)cc2)CC1	0.5	-0.3	27.8	0.1	/	/
C=CCNCCOCCOc1ccc(C(C)(C)C)cc1C	0.1	-1.3	8.9	0.0	/	/
COc1cc(Nc2nc(NCCO)c3[nH]cnc3n2)cc(OC)c1OC	-9.8	3.0	20.5	0.2	/	/
O=C(NCCc1nc(-c2ccncc2)n[nH]1)C1(c2ccccc2)CCCC1	4.8	5.9*	4.3	0.0	0.3	6.5
Cc1cc(Br)ccc1OCC(=O)N(C(C)C)C(C)C	5.1	1.8	39.5	0.1	/	/
CCOC(=O)C1(CC2CC2)CCN(S(=O)(=O)c2cc(C)sc2C)CC1	4.7	6.3*	11.4	0.3	-0.5	1.1
Cc1ccc(Cn2c(CN3CCC(C)CC3)nc3c2c(=O)n(C)c(=O)n3C)cc1	-7.4	1.9	-0.8	0.1	/	/
COc1ccccc1NC(=O)Cn1c(=O)n(Cc2ccccc2)c(=O)c2cccnc21	8.7	5.2*	-0.8	0.2	-0.6	-1.6
Cc1nc(NC(=O)c2ccccc2F)sc1C(=O)O	5.1	-6.1	17.9	0.6	/	/
Brc1ccccc1-c1nnc2sc(-c3ccc4c(c3)OCCO4)nn12	-3.1	5.7*	-1.2	-0.1	0.8	4.2
COc1cc(C=O)cc(Cl)c1OC(F)F	11.1	1.7	9.5	0.4	/	/
COc1ccc(CCc2nnc(CCC(=O)NCCc3ccccc3)o2)cc1	-3.3	3.3	3.7	0.0	/	/
Cc1ccc2nc(N3CCC(C(=O)NC(C)Cc4ccsc4)CC3)nc(C)c2c1 (stereo not given)	-0.1	-1.3	-12.8	0.1	/	/
CC1Cc2ccccc2N1C(=O)CSc1nnc(CSc2ncccn2)n1C (stereo not given)	8.7	-0.1	-7.6	0.0	/	/
COc1ccc(OCC(=O)NCCSc2ccccc2)cc1	-22.0	10.2*	0.7	0.0	0.1	7.4
COc1ccccc1NC(=O)CSc1nc2ccsc2c(=O)n1Cc1ccccc1	3.7	6.0*	-0.2	0.0	1.2	9.8
CC(=O)Nc1ccc(NC(=S)NC(=O)c2ccccc2[N+](=O)[O-])cc1	-19.8	6.4*	-20.9	-0.1	0.0	16.4
C=CCn1c(=S)[nH]c2sc(CC)cc2c1=O	-3.5	-1.0	-7.3	-0.1	/	/
Cn1c(-c2ccccc2)cnc1NCc1ccc(F)cc1	-3.5	2.0	26.2	-0.4	/	/
O=C(Nc1c2c(nn1-c1ccc([N+](=O)[O-])cc1)CSC2)c1ccc(Br)o1	13.9	5.2*	8.1	0.1	-0.8	-3.6
Cc1cn2c(=O)c(C(=O)NOCc3cccc(C(F)(F)F)c3)cnc2s1	-8.6	14.4*	17.2	0.2	0.8	-2.5
SMILES	TEAD-YAP block	GPR151 ag	MITF primary	FBW7 activator	GPR151 conf act	GPR119 ag
O=C(Nc1ccc(F)cc1F)C(=O)NC1CCCCCC1	-60.3	-0.1	2.6	0.0	/	/
CN1CCN(c2ccc(-c3nc(NCc4ccccc4)c4ncn(-c5ccsc5)c4n3)cc2)CC1	3.5	0.0	4.7	-0.2	/	/
Cc1ccc(NC(=O)C(Sc2ccccc2)c2ccccc2)cc1[N+](=O)[O-] (stereo not given)	-2.0	8.4*	13.6	0.1	0.4	-10.1
Cc1ccccc1OCC(=O)NNC(=O)C1c2ccccc2Oc2ccccc21	7.4	6.0*	7.3	0.1	-0.8	-2.4
O=c1c2nccnc2[nH]c(=S)n1Cc1ccc(F)cc1	11.2	-0.2	10.5	0.4	/	/
Cc1cc(NCCN(C(C)C)C(C)C)nc(-c2ccc(C(=O)NC3CC3)cc2)n1	5.0	1.1	1.2	-0.1	/	/
COCCNC(=O)/C(C#N)=C/c1c(Oc2cccc(C)c2)nc2c(C)cccn2c1=O	4.5	6.1*	-0.5	-0.1	1.2	1.5
O=C(NCc1ccco1)c1ccccc1NC(=O)C1CC(=O)N(c2ccc(Cl)cc2)C1 (stereo not given)	2.7	6.8*	-0.3	-0.1	0.1	2.7
COc1cccc(NC(=O)c2ccc(NC(C)=O)cc2)c1	-23.1	1.4	11.1	0.5	/	/
CC(C)CS(=O)(=O)Nc1ccc2c(c1)N(C(=O)c1cccs1)CC2	-1.9	0.5	6.4	0.2	/	/
Cc1ccc(S(=O)(=O)N2C(=O)CCC2C(=O)O/N=C(\N)c2ccccc2)cc1 (stereo not given)	-10.3	8.4*	5.4	-0.1	-0.3	-4.2
O=C(CCCn1c(=S)[nH]c2ccsc2c1=O)NCCc1ccc(Cl)cc1	11.6	0.0	-4.6	0.0	/	/
CCCC(=O)NC(=S)Nc1cccc([N+](=O)[O-])c1	4.1	-1.0	-15.6	-0.3	/	/
Cc1cc(S(=O)(=O)N2CCN(c3ccccc3O)CC2)c(C)s1	-0.1	0.5	22.4	0.0	/	/
Cc1cc(C(=O)CCl)c(C)n1Cc1ccco1	5.4	-1.5	33.3	0.1	/	/
COc1cccc(C(=O)N/N=C(\C)CC(=O)Nc2ccc(Br)cc2)c1	-0.8	-0.5	8.8	1.3	/	/
Cc1nnc(NC(=O)C(C)N2CCCC2)s1 (stereo not given)	-3.2	13.7*	42.6	0.1	0.8	9.9
COc1ccc(S(=O)(=O)NCC(c2ccc3c(c2)CCN3C)N2CCN(C)CC2)cc1 (stereo not given)	8.4	-0.3	-6.5	-0.1	/	/
Cc1cc(C)n(-c2cc(NCC(C)c3ccccc3)nc(C)n2)n1 (stereo not given)	-8.4	-0.6	8.5	0.4	/	/
O=C1NC(=S)N(c2cccc(F)c2)C(=O)/C1=C/c1ccsc1	-1.3	1.6	-0.5	0.0	/	/
O=C(O)c1ccc(Cn2cnc3scc(-c4ccccc4)c3c2=O)cc1	-0.8	5.2*	-0.4	0.0	0.2	7.2
COc1ccccc1NC(=O)CC(O)(C(F)(F)F)C(F)(F)F	14.3	5.8*	2.9	0.4	0.4	0.6
O=C(Cc1ccccc1)Nc1ccc(Br)cc1	-9.8	0.4	-0.3	0.0	/	/
CCN(CC)C(=O)C1CCCN(c2nc(C)cc(Nc3ccc(Oc4ccccc4)cc3)n2)C1 (stereo not given)	13.5	12.1*	-2.4	0.0	1.0	3.6
COc1ccc(-n2c(O)c(C=NCc3ccc(F)cc3)c(=O)[nH]c2=O)cc1	5.1	7.1*	18.4	0.1	-1.2	-5.4
NC(=O)CSc1nnc(Cc2cccs2)n1CCc1ccccc1	9.1	0.3	4.4	-0.3	/	/
COc1ccc(CCNc2nc(NC3CCN(Cc4ccccc4)CC3)nc3cc(OC)c(OC)cc23)cc1	-2.5	8.0*	1.1	-0.1	-0.1	10.5

Screens from PubChem BioAssay.
